Assay outcomes: PubChem BioAssay, National Center for Advancing Translational Sciences (NCATS)
This is one part of a sample in which hits are shown more often than they occur.
DT40 TDP1 no CPT = qHTS for Inhibitors of human tyrosyl-DNA phosphodiesterase 1 (TDP1): qHTS in cells in absence of CPT. 15% of 420,000 active. Potency, µM (series often up to 46.2 µM), most hits filed as inhibitors. DT40 Tdp1-/- hTDP1 cells, no CPT, ATP luminescence, 48 h; note: nearly all actives have a fitted effect of over 55% in size
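Camptothecin absent (DMSO only). Human TDP1-complemented DT40 knockout cells, 400 cells/well, 37 °C for minimum 48 hr; ATP measured via CellTiter-Glo, 30 min dark incubation, luminescence.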
HT1080 IDH1KD tx = kills HT-1080 cells with IDH1 knockdown; HT-1080 IDH1 knockdown viability, ATP luminescence, 48 h; 2% of 360,000 active; AID 686971; Potency, µM (series often up to 46.1 µM), hits mostly cytotoxic
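Assay cells: HT-1080 with IDH1 knockdown, 750 per well, RPMI/5% FBS. Exposure: 48 h at 37 °C following 2 h pre-incubation. Read: CellTiter-Glo luminescence; fitted concentration-response, curve class assigned.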
IL-1B inflam inh = inflammasome signaling inhibition, IL-1 beta readout | THP-1 LPS/ATP IL-1B secretion, AlphaLISA, 16 h; active compounds read low | activity change, % at 57.5 µM | 4.7% of 360,000 active | AID 743279; in the data active = activity change below about -50%; inconclusive = mostly about -30% to -49%
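THP-1 cells pretreated 1 hr with compounds (up to 57.5 uM final), then stimulated with LPS (250 ng/mL final) plus ATP (1.25 mM final); secreted IL-1B measured by AlphaLISA after 16 hr, decreased signal indicating inhibition.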
12-LOX inh = ALOX12 (human) lipoxygenase inhibition | P18054 | purified 12hLO, xylenol orange hydroperoxide absorbance | Potency, µM (titrated, usually from 108 µM), most hits filed as inhibitors | 1.1% of 580,000 active
Target sequence (P18054 whole entry, looked up): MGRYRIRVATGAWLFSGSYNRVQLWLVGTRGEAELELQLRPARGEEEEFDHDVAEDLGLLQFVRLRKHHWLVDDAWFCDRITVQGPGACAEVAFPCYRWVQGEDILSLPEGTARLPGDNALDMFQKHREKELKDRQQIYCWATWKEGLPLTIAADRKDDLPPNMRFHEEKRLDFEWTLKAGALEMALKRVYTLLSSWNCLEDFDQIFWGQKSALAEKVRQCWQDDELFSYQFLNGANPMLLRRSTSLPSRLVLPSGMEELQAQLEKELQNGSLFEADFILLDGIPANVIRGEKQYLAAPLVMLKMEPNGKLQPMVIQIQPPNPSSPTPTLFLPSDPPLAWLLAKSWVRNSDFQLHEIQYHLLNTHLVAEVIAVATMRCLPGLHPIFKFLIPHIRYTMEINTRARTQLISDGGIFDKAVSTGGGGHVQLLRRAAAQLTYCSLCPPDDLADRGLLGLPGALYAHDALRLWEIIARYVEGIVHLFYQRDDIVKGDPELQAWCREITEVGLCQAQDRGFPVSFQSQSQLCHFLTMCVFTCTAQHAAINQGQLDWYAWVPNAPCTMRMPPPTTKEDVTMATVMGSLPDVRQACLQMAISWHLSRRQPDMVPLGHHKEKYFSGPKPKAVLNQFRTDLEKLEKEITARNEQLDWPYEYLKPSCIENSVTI
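Purified human 12hLO (150 nM final) in 25 mM Hepes, 0.01% Triton X-100, pH 7.0 was preincubated 15 min at room temperature with compound. Then 40 uM arachidonic acid was added, 30 min. Hydroperoxide was read by Fe-XO absorbance ratio 573/405 nm.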
HT1080NT lethal = kills 2HG-producing HT-1080-NT fibrosarcoma cells; AID 686970; 1.6% of 360,000 active; HT-1080-NT fibrosarcoma viability, CellTiter-Glo ATP luminescence, 48 h; Potency, µM (titrated, usually from 46.1 µM), most hits filed as cytotoxic;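 note: NT is the 2HG producing partner of a matched IDH1 knockdown line; nearly all actives have a fitted effect of over 55% in size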
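A 48-hour cytotoxicity screen used HT-1080-NT cells plated 2 hours before compound delivery. ATP-based CellTiter-Glo luminescence measured viability, normalized to DMSO and no-cell controls.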
TDP1 cell CPT = DT40-hTDP1 cell growth loss with CPT; chicken DT40 Tdp1-/-;hTDP1 cells + 20 nM CPT, ATP luminescence, 48 h; Potency, µM (series often up to 46.2 µM), hits mostly inhibitors; 12% of 420,000 active; note: nearly all actives have a fitted effect of over 55% in size
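Cell growth measured by CellTiter-Glo luminescence after a minimum 48 h, 37 C compound exposure with 20 nM CPT in Tdp1-knockout DT40 cells stably expressing hTDP1, seeded 400/well; qHTS titration format.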
Hits are given with their value; n = inactive; u = inconclusive; x = not tested or not shown. Unless noted, calls come from the whole dose curve; as a rule, active = well fitted curve in the direction sought with a large enough effect; inconclusive = small, poorly fitted or top-dose-only effect, or another doubt; inactive = no such curve, though single readings can be large; an effect the other way counts as inactive or inconclusive.

SMILES	DT40 TDP1 no CPT	HT1080 IDH1KD tx	IL-1B inflam inh	12-LOX inh	HT1080NT lethal	TDP1 cell CPT
Cc1ccc(NC(=O)CSc2ccccc2NC(=O)c2ccccc2Cl)cc1Cl	18µM	n	n	n	n	u
COc1ccc(NC(=S)NNC(=S)Nc2cccc(C(F)(F)F)c2)cc1	6.51µM	u	u	u	n	5.8µM
O=C(Nc1ccc(-c2nc3ccccc3o2)cc1)c1cc(-n2cnnc2)ccc1Cl	u	n	u	n	n	18.4µM
C=C(C)Cn1c(SCC(=O)Nc2ccccc2C)nc2sc3c(c2c1=O)CCCC3	u	x	x	n	x	u
Cc1ccccc1-c1cccc([C@@H]2C[C@H]3[C@H](CON3C)CN2S(=O)(=O)c2ccccc2C)c1	21µM	n	n	n	n	u
CN1CCN(C2=C(Cl)C(=O)c3ccccc3C2=O)CC1	2.6µM	u	-104	u	u	2.3µM
COc1ccc(OCCN2CCC(C(=O)NC(c3ccc(Cl)cc3)c3cccnc3)CC2)cc1 (stereo not drawn)	u	20.6µM	n	n	u	u
CN1c2ccccc2-c2nc(SCC(=O)Nc3ccccc3Br)ncc2S1(=O)=O	x	x	x	n	x	x
Cc1ccc(NC(=S)N2CCN(Cc3ccc4c(c3)OCO4)CC2)c(C)c1	n	n	n	n	n	n
O=C1N=C(N2CCC(Cc3ccccc3)CC2)S/C1=C/c1cn[nH]c1-c1ccccc1	16.4µM	n	u	n	n	u
Cc1ccc(NC(=O)/C(C#N)=C/c2cc(C)n(-c3ccc(Br)cc3)c2C)cc1C	5.8µM	x	x	n	x	4.6µM
CSc1ccccc1C(=O)NC(C)C	x	x	x	n	x	x
CC(SC#N)C(=O)C12CC3CC(CC(C3)C1)C2 (stereo not drawn)	4.6µM	16µM	-96	n	u	7.3µM
N#Cc1ccccc1CN1CCCCCCNC(=O)[C@@H]2CCC[C@@H]21	x	x	x	n	x	x
O=C(CSc1nnc2ccc3ccccc3n12)Nc1ccccc1Cl	18µM	x	x	n	x	u
C/C(=N\NC(=O)Cc1cccc2ccccc12)c1cccc(NC(=O)c2ccc(Cl)cc2)c1	x	x	x	n	x	x
Cn1nc(-c2ccccn2)nc2c(=O)n(C)c(=O)nc1-2	0.517µM	1.64µM	-93.6	u	1.84µM	0.651µM
O=C(c1cnccn1)N(Cc1cccs1)C1CC1	x	x	x	n	x	x
Cc1cnc(C(=O)N2CCC(Oc3cccnc3)C2)cn1 (stereo not drawn)	x	x	x	n	x	x
O=C(CCc1cccnc1)N1CC[C@@H](c2ccc3ccccc3c2)[C@H](O)C1	x	x	x	n	x	x
COc1ccc(OC)c(CNc2ncnc3c2nc2n3CCCC2)c1	u	x	x	n	x	13µM
COc1cc(C(=O)Nc2nnc(Cc3ccccc3)s2)cc(OC)c1OC	u	10µM	n	n	u	n
CN1C/C(=C/c2ccncc2)C(=O)/C(=C/c2ccncc2)C1	n	n	n	n	n	u
Cc1cnc(CNc2nc(-c3ccccc3C)nc3ccccc23)cn1	n	x	x	n	x	n
COCCN(Cc1cc2cc(C)ccc2n2nnnc12)C(=S)Nc1cccc(C)c1	u	n	n	n	n	u
SMILES	DT40 TDP1 no CPT	HT1080 IDH1KD tx	IL-1B inflam inh	12-LOX inh	HT1080NT lethal	TDP1 cell CPT
O=C(NC1CCCC1)C(c1ccc(F)cc1)N(Cc1ccc(Cl)cc1)C(=O)CCl (stereo not drawn)	4.11µM	n	-102.3	u	n	3.26µM
CSc1ccc(CN2CCC2(C)C(=O)NCc2cccc(C(F)(F)F)c2)cc1 (stereo not drawn)	u	u	n	n	u	u
O=C(NC1CC1)c1cc(=O)c2cc(Cl)ccc2o1	x	x	x	n	x	x
COc1ccccc1N1CCN(C(=O)c2cc(S(=O)(=O)N3CCC(C)CC3)cn2C)CC1	u	x	x	n	x	21µM
COc1ccc(-c2cc(C)no2)cc1S(=O)(=O)N1CCN(c2ccccc2F)CC1	u	n	n	n	n	u
C/C(=N\Nc1ccc(C(=O)O)cc1)c1ccc2c(c1)Nc1ccccc1S2	u	u	n	u	n	u
COC(=O)c1c(C)oc(C)c1S(=O)(=O)N(Cc1ccccc1)C(C)C	16µM	n	n	n	n	13µM
COc1cc(-c2c(NC(=O)c3cccs3)oc3ccc(Cl)cc3c2=O)cc(OC)c1OC	x	x	x	n	x	x
COC(=O)c1ccc(NCc2cc(O)ccc2O)cc1O	3.3µM	u	-104	5µM	u	5.2µM
COC(=O)C1(C(=O)OC)C[C@H](/C=C/c2ccccc2)N(Cc2ccccc2OC)[C@@H]1c1cccc(Br)c1	u	n	n	n	n	u
Cc1cc(S(=O)(=O)NC2CCCC2)ccc1F	u	n	n	n	n	n
CCN(C(=S)Nc1cccc2ccccc12)c1ccccc1	10µM	n	n	u	n	u
CN(C)S(=O)(=O)c1cccc(NC(=S)N/N=C/c2ccc(O)c(O)c2O)c1	16µM	n	n	u	n	u
O=c1c2ccccc2c(C=NCCCN2CCOCC2)c(O)n1Cc1ccccc1	u	n	n	n	n	18.4µM
COCCCNc1oc(-c2ccc(COc3ccc(Cl)cc3)o2)nc1C#N	u	x	x	n	x	16.4µM
CCOC(=O)CSc1c(-c2ccc(Cl)cc2)[nH]c2ccccc12	u	n	n	n	u	u
CCOC(=O)c1cc(C)sc1NC(=O)CSC1=NCCS1	n	n	-61	n	n	u
O=C(NCC1COc2ccccc2O1)C1CCCN(S(=O)(=O)c2cccc3cccnc23)C1 (stereo not drawn)	u	n	n	n	n	20.6µM
COc1ccc(NC(=O)C2CN(S(=O)(=O)C3CC3)CC23CCCCC3)cc1 (stereo not drawn)	x	x	x	n	x	x
COc1cc(=O)n2c(c1C(=O)Nc1ccc(Br)cc1)CCCC2	x	x	x	n	x	x
COc1cc(/C=N\NC(=O)CNC(=O)C(c2ccccc2)c2ccccc2)ccc1O	n	n	n	n	n	n
CCOC(=O)C1(Cc2cccc(OC)c2)CCN(Cc2ccc(OC)c(OC)c2)CC1	20.6µM	n	n	n	u	u
CCOC(=O)C1(Cc2cccc(OC)c2)CCN(Cc2ccccc2OC)CC1	u	u	n	n	u	n
